“And” between values parts separate entries of the source, which are not always exact repeats. Identical values can stand only once. Hit rate of the full screen: of about 5,500 compounds, about 2,000 (36%) were called active. Another 18% or so got no clear call; they are omitted. Cut-off read from the data, not from the text of the source: active = normalized growth mostly below about 0.91 (no sharp cut-off); inconclusive = no clear call, values can overlap the other calls; inactive = mostly above about 0.92. Some of the results follow.
Assay: chemical genetic growth profiling, strain panel (AID 1159580);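 note: tested at 20 µM; growth read once vehicle control cultures reached saturation at 30 °C; 1 = growth at the plate median or of vehicle wells; lower values mean less growth of the strain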
Details: growth OD

Measured: normalized growth

CC(C)(C)NCC(O)c1ccccc1Cl (stereo unspecified)
inactive: S. cerevisiae deletion strains, locus YJR075W, strain HOC1, hits give low values 1.01 and 1.04 | S. cerevisiae deletion strains, locus YKL009W, strain mrt4, hits give low values 0.96 | S. cerevisiae deletion strains, locus YKL068W, hits give low values 0.991 | S. cerevisiae deletion strains, locus YKL085W, strain MDH1 (second series), hits give low values 0.983 | S. cerevisiae deletion strains, locus YKL085W, strain MDH1, hits give low values 0.983 | S. cerevisiae deletion strains, locus YKL160W, strain elf1, hits give low values 1.02 | S. cerevisiae deletion strains, locus YKL190W, strain CNB1, hits give low values 0.995 | S. cerevisiae deletion strains, locus YKR001C, strain vps1, hits give low values 0.976 | S. cerevisiae deletion strains, locus YKR026C, strain gcn3, hits give low values 0.994 | S. cerevisiae deletion strains, locus YKR091W, strain srl3, hits give low values 0.997 | S. cerevisiae deletion strains, locus YLL001W, strain dnm1, hits give low values 1 | S. cerevisiae deletion strains, locus YLL026W, hits give low values 0.983 | S. cerevisiae deletion strains, locus YLL041C, strain sdh2, hits give low values 0.997 | S. cerevisiae deletion strains, locus YLR027C, strain aat2, hits give low values 0.992 | S. cerevisiae deletion strains, locus YLR039C, strain RIC1, hits give low values 0.923 | S. cerevisiae deletion strains, locus YLR058C, strain SHM2, hits give low values 0.975 | S. cerevisiae deletion strains, locus YLR102C, strain apc9, hits give low values 0.986 | S. cerevisiae deletion strains, locus YLR113W, strain HOG1, hits give low values 1.01 | S. cerevisiae deletion strains, locus YLR221C, strain rsa3, hits give low values 1.01 | S. cerevisiae deletion strains, locus YLR258W, strain gsy2, hits give low values 0.974 | S. cerevisiae deletion strains, locus YLR262C, strain YPT6 (second series), hits give low values 0.997 | S. cerevisiae deletion strains, locus YLR262C, strain YPT6, hits give low values 0.887 | S. cerevisiae deletion strains, locus YLR268W, strain sec22, hits give low values 1.09 | S. cerevisiae deletion strains, locus YLR320W, strain mms22, hits give low values 0.981 | S. cerevisiae deletion strains, locus YLR330W, strain CHS5, hits give low values 0.992 | S. cerevisiae deletion strains, locus YLR342W, strain FKS1 (second series), hits give low values 0.967 | S. cerevisiae deletion strains, locus YLR342W, strain FKS1, hits give low values 0.999 | S. cerevisiae deletion strains, locus YLR357W, strain rsc2, hits give low values 0.982 | S. cerevisiae deletion strains, locus YLR370C, strain arc18, hits give low values 0.997 | S. cerevisiae deletion strains, locus YLR371W, strain rom2, hits give low values 0.982 | S. cerevisiae deletion strains, locus YLR384C, strain iki3, hits give low values 0.989 | S. cerevisiae deletion strains, locus YLR418C, strain cdc73, hits give low values 0.993 | S. cerevisiae deletion strains, locus YML016C, strain PPZ1, hits give low values 0.99 | S. cerevisiae deletion strains, locus YML032C, strain rad52, hits give low values 1.02 | S. cerevisiae deletion strains, locus YML120C, strain ndi1, hits give low values 1.01 | S. cerevisiae deletion strains, locus YML124C, strain tub3, hits give low values 0.984 | S. cerevisiae deletion strains, locus YMR058W, strain fet3, hits give low values 0.997 | S. cerevisiae deletion strains, locus YMR078C, strain ctf18, hits give low values 0.982 | S. cerevisiae deletion strains, locus YMR125W, strain sto1, hits give low values 0.962 | S. cerevisiae deletion strains, locus YMR129W, hits give low values 0.967 | S. cerevisiae deletion strains, locus YMR205C, strain PFK2, hits give low values 0.951 | S. cerevisiae deletion strains, locus YMR223W, strain ubp8, hits give low values 0.96 | S. cerevisiae deletion strains, locus YMR231W, strain pep5, hits give low values 0.998 | S. cerevisiae deletion strains, locus YMR263W, strain SAP30, hits give low values 0.993 and 0.995 | S. cerevisiae deletion strains, locus YMR307W, strain GAS1, hits give low values 0.994 and 0.992 | S. cerevisiae deletion strains, locus YNL067W, strain RPL9B, hits give low values 1.02 | S. cerevisiae deletion strains, locus YNL071W, strain lat1, hits give low values 1 | S. cerevisiae deletion strains, locus YNL128W, strain TEP1, hits give low values 0.962 | S. cerevisiae deletion strains, locus YNL153C, strain GIM3, hits give low values 1.01 | S. cerevisiae deletion strains, locus YNL175C, strain NOP13, hits give low values 1.02 | S. cerevisiae deletion strains, locus YNL183C, strain NPR1, hits give low values 0.939 | S. cerevisiae deletion strains, locus YNL197C, strain WHI3, hits give low values 0.981 | S. cerevisiae deletion strains, locus YNL209W, strain ssb2, hits give low values 1 | S. cerevisiae deletion strains, locus YNL224C, strain SQS1, hits give low values 1.01 | S. cerevisiae deletion strains, locus YNL233W, strain BNI4, hits give low values 1.02 | S. cerevisiae deletion strains, locus YNL248C, strain rpa49, hits give low values 1.02 | S. cerevisiae deletion strains, locus YNL250W, strain rad50, hits give low values 0.976 | S. cerevisiae deletion strains, locus YNL271C, strain bni1, hits give low values 0.987 | S. cerevisiae deletion strains, locus YNL298W, strain CLA4, hits give low values 0.975 | S. cerevisiae deletion strains, locus YNL307C, strain MCK1, hits give low values 0.992 | S. cerevisiae deletion strains, locus YNL322C, strain KRE1 (second series), hits give low values 0.989 | S. cerevisiae deletion strains, locus YNL322C, strain KRE1, hits give low values 0.996 and 1 | S. cerevisiae deletion strains, locus YNR049C, strain mso1, hits give low values 0.994 | S. cerevisiae deletion strains, locus YNR052C, strain pop2, hits give low values 0.985 | S. cerevisiae deletion strains, locus YOL006C, strain TOP1, hits give low values 1.03 | S. cerevisiae deletion strains, locus YOL012C, strain htz1 0.982 | S. cerevisiae deletion strains, locus YOL147C, strain pex11, hits give low values 0.992 | S. cerevisiae deletion strains, locus YOR001W, strain rrp6, hits give low values 0.996 | S. cerevisiae deletion strains, locus YOR061W, strain CKA2, hits give low values 0.969 | S. cerevisiae deletion strains, locus YOR069W, strain VPS5, hits give low values 0.991 | S. cerevisiae deletion strains, locus YOR070C, strain gyp1, hits give low values 0.992 | S. cerevisiae deletion strains, locus YOR080W, strain dia2, hits give low values 0.974 | S. cerevisiae deletion strains, locus YOR083W, strain WHI5 (second series), hits give low values 1.02 | S. cerevisiae deletion strains, locus YOR083W, strain WHI5, hits give low values 1.01 | S. cerevisiae deletion strains, locus YOR106W, strain vam3, hits give low values 1.01 | S. cerevisiae deletion strains, locus YOR136W, strain idh2, hits give low values 0.983 | S. cerevisiae deletion strains, locus YOR144C, strain elg1, hits give low values 0.996 | S. cerevisiae deletion strains, locus YOR184W, strain ser1, hits give low values 0.98 | S. cerevisiae deletion strains, locus YOR231W, strain MKK1, hits give low values 0.99 | S. cerevisiae deletion strains, locus YOR265W, strain rbl2, hits give low values 0.99 | S. cerevisiae deletion strains, locus YOR270C, strain vph1, hits give low values 1.05 | S. cerevisiae deletion strains, locus YOR290C, strain snf2, hits give low values 0.956 | S. cerevisiae deletion strains, locus YOR316C, strain cot1, hits give low values 0.995 | S. cerevisiae deletion strains, locus YPL051W, strain arl3, hits give low values 0.999 | S. cerevisiae deletion strains, locus YPL055C, strain LGE1, hits give low values 0.989 and 1 | S. cerevisiae deletion strains, locus YPL078C, strain atp4, hits give low values 1.01 | S. cerevisiae deletion strains, locus YPL106C, strain sse1, hits give low values 0.944 | S. cerevisiae deletion strains, locus YPL240C, strain hsp82, hits give low values 0.994 | S. cerevisiae deletion strains, locus YPL241C, strain CIN2, hits give low values 0.984 and 1 | S. cerevisiae deletion strains, locus YPL256C, strain CLN2, hits give low values 0.984 | S. cerevisiae deletion strains, locus YPR119W, strain clb2, hits give low values 0.987 | S. cerevisiae deletion strains, locus YPR141C, strain kar3, hits give low values 0.982 | S. cerevisiae deletion strains, locus YPR163C, strain tif3, hits give low values 0.981 | S. cerevisiae deletion strains, locus YPR167C, strain met16, hits give low values 0.993 | S. cerevisiae deletion strains, strain wtn01, hits give low values 1.01 | S. cerevisiae strains, strain wild type, hits give low values 0.988
